# Mot1-301 SUMO – blocks SUMOylation pathway, rescuing yeast Mot1-301 growth | actives 1% (n = 320,000) | S. cerevisiae Mot1-301 growth rescue, ATP luminescence, 38.5C; percent above DMSO median, 100 means doubled | growth rescue, % at 18.8 µM;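 active = every valid replicate shows activation above 250% relative to neutral control wells; inactive = the rest, any valid replicate at or below 250%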;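 also: OY570 slx delta 5 strain wells were the positive control but not used for scaling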
# HIF act – HIF pathway transcriptional activation | U2OS HRE-luciferase reporter, luminescence; normalized: DMSO 0%, desferrioxamine 100% | activation, % at 7.5 µM (by protocol) | actives 0.32% (n = 300,000) | AID 1910;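 active = mean activation of at least 10% of the iron chelator positive control signal, with at least half of replicates also reaching 10%; inconclusive = mean and replicate majority disagree about reaching 10%; inactive = mean and most replicates under 10%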
# ALR H2O2 inh – blocks human ALR sulfhydryl oxidase activity; P55789; purified ALR, DTT oxidation, H2O2 HRP-luminol luminescence; inhibition, % (test concentration not listed); actives 3.8% (n = 290,000);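 active = mean replicate inhibition above about 79%, with every replicate also reaching it, limit read from the data; inconclusive = only one of the two criteria met; inactive = mean below limit and not every replicate reaching it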
# Target sequence (P55789 whole entry, looked up): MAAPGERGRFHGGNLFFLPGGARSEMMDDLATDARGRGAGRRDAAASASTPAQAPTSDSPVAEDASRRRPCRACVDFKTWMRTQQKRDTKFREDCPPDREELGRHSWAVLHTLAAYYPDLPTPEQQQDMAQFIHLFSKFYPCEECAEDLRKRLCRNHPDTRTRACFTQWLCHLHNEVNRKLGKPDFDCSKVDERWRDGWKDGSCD
# AI-2 QS mod – modulates the Vibrio harveyi AI-2 quorum sensing system; Vibrio harveyi JMH597 AI-2 luminescence/OD600 ratio, 9 h; hits give low values; strain lacks LuxN and CqsS sensors; 0 = neutral-control median; actives 0.4% (n = 300,000); activity change, % at 7.5 µM; in the data active = activity change below about -75%, passing the limit was not always enough; inconclusive = no clear call, values can overlap the other calls;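 also: luminescence divided by OD600 gain over 9 h not by final OD600 alone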
# An asterisk follows results filed as active; ? = inconclusive; . = not tested or not shown. Rows were chosen to be rich in hits. Some 4.8% of all compounds tested hit in one or more screens of this group.
SMILES,Mot1-301 SUMO,HIF act,ALR H2O2 inh,AI-2 QS mod
Cc1ccccc1NC(=O)NC1(C(=O)NCc2ccco2)CCCCC1,-2,0,-1,15
Cc1ccc(CS(=O)Cc2ccc(C(=O)N3CCN(c4ccccc4)CC3)o2)cc1 (stereo unspecified),5,2,94*,19
CCc1ccc(NC(=O)Cn2c3[n+](c4c(F)c(F)ccc42)CCCCC3)cc1,708*,0,0,31
O=C(CSc1ncnc2ccccc12)Nc1cccc(S(=O)(=O)N2CCCC2)c1,-19,-1,99*,36
COc1cc(C)c(CNc2ccc(OC)c(OC)c2)cc1C,-5,1,82*,14
N#CC(C#N)=C1C=CC=CN1/C(=C\c1ccco1)C(=O)c1ccc(Br)cc1,291*,.,.,.
COc1c(Cl)cc(Cl)cc1C(=O)Nc1ccc(CN2CCOCC2)cc1,356*,-4,-4,11
CCOc1ccc(NC(=O)CSc2nnnn2-c2ccc(C(N)=O)cc2)cc1,264*,1,-12,35
CCc1cc(CNC(=O)C2CCC(=O)N(Cc3cccc(F)c3)C2)on1 (stereo unspecified),-10,0,2,0
CCS(=O)(=O)Nc1c(C(=O)O)[nH]c2ccccc12,4,0,99*,24
Cc1ccc(NC(=O)CSc2nc(O)cc(=O)n2-c2ccc(C)cc2)cc1,0,0,100*,-9
CC(=O)Nc1ccc(C=NNc2ccc([N+](=O)[O-])cc2S(=O)(=O)Nc2ccccc2C(=O)O)cc1,-14,.,65,.
S=c1[nH]c(-c2ccc(Cl)cc2)cs1,30,2,97*,-1
CC1CCc2c(C(=O)OCC(=O)Nc3cccc(S(=O)(=O)N4CCCCCC4)c3)csc2C1 (stereo unspecified),-2,0,-2,6
COc1cc(SC)ccc1C(=O)Nc1ccc(C)cc1,-4,0,-6,33
COc1cccc2c(SCC(=O)N/N=C/c3ccccc3)cc(C)nc12,5,0,99*,0
CC1(C)Cc2c(c(=S)nc(-c3ccccc3)n2CCN2CCOCC2)CO1,-1,0,97*,-1
O=C(Cc1c(F)cccc1Cl)NNC(=O)c1ccccc1Cl,-6,.,-5,.
Cc1cc(/C=C2/C(=N)N3C(=NC2=O)SN=C3S(C)(=O)=O)c(C)n1-c1ccc(F)cc1,158,0,62,9
NC(=O)C1CCN(CC(=O)Nc2ccccc2Sc2ccc(Cl)cc2)CC1,11,0,87*,7
Cn1cccc1CC(=O)N/N=C\c1ccccc1,6,0,66,20
Cc1cccc(C)c1N=Nc1c(C)cc(O)cc1C,-18,0,92*,-11
Cc1nnc(C)n1/N=C/c1cccc([N+](=O)[O-])c1,317,0,-1,17
Cc1ccccc1OCC(=O)Nc1ccc(Cc2ccncc2)cc1,20,0,-17,45
COc1ccc(C(=O)NC(=S)NNC(=O)COc2ccccc2)cc1,-14,0,98*,23
SMILES,Mot1-301 SUMO,HIF act,ALR H2O2 inh,AI-2 QS mod
CC1(C)Cc2c(sc(NC(=O)c3ccco3)c2C(=O)O)CO1,-12,0,9,13
COCCn1cnc2c1c(=O)n(Cc1ccc(C#N)cc1)c(=O)n2Cc1ccccc1,90,-1,1,.
CCn1c(N)c(C(=O)NC2CCCCC2)sc1=S,2,0,98*,13
Cc1ccc(CNC(=O)C2CCCN(S(=O)(=O)c3cnc[nH]3)C2)cc1 (stereo unspecified),-15,.,16,26
CCc1cc(-c2n[nH]c(=S)n2-c2cccc(C)c2)cs1,-22,0,85*,.
O=C(NNC(=S)Nc1ccc(Br)cc1Cl)c1ccncc1,-3,0,74,12
O=C(NCc1ccco1)Nc1ccc([N+](=O)[O-])cc1,-19,2,-2,3
CCC(=O)Nc1ccc(C(=O)Cn2ncc(Cl)c(Cl)c2=O)cc1,52,4,-17,-30
Cc1ccc(C(=O)n2nc(-c3ccccc3)nc2NCc2ccco2)cc1,-21,0,2,-4
CN1CCN(CCC(=O)Nc2ccccc2Cl)CC1,-9,1,-28,17
CCc1nnc(NS(=O)(=O)c2ccc(NC(=S)NC(=O)c3ccc(Br)cc3)cc2)s1,3,-1,47,26
COc1cc(/C=C/C(=O)OCC(=O)Nc2cc(S(=O)(=O)N3CCCC3)ccc2Cl)cc(OC)c1OC,12,.,.,.
COc1cc(C2Nc3ccccc3C(=O)N2c2ccccc2OC)ccc1O (stereo unspecified),231,0,29,4
O=C(O)COc1ccccc1/C=N/n1c(C2CCCCC2)n[nH]c1=S,1,1,97*,15
COc1ccc(C(=O)CSc2nnc(-c3ccc(C)cc3)o2)cc1,393,0,-13,39
Cc1cccc(C(=O)NC2CCCCCCC2)c1,9,2,.,0
COc1ccc(/C=N/n2c(-c3n[nH]c4c3CCC4)n[nH]c2=S)cc1OC,251,0,-4,-4
CC(OC(=O)c1nc(Cl)ccc1Cl)C(=O)Nc1ccc2c(c1)OCCO2 (stereo unspecified),2,0,.,24
Cc1occc1C(=O)NNC1=CC(=O)CC(C)(C)C1,36,0,89*,27
O=C1CSC(c2cccnc2)N1c1cccc(Cl)c1 (stereo unspecified),21,0,99*,-1
O=C(CN1C(=O)C2CCCCC2C1=O)Nc1ccccc1N1CCCC1 (stereo unspecified),-2,0,97*,19
CC(=O)c1ccccc1NC(=O)COC(=O)/C=C/c1cccs1,237,-1,-8,4
NCCc1nnc(SCC(=O)Nc2ccc(Br)cc2)o1,9,0,98*,16
Cc1nc(-c2cccc(S(=O)(=O)N3CC(C)CC(C)C3)c2)cs1 (stereo unspecified),126,0,-1,24
Oc1ccc(-c2nc(=S)[nH][nH]2)cc1,16,.,.,10
SMILES,Mot1-301 SUMO,HIF act,ALR H2O2 inh,AI-2 QS mod
Cc1csc(SCC(=O)Nc2ccc3c(c2)OCCO3)n1,-5,3,-11,4
CCCc1nc2ccccc2c(=O)n1/N=C/c1ccccc1O,-6,13*,.,2
CCNC(=O)CCSc1nc2cc(Cl)ccc2o1,.,0,90*,14
CCN(CC)c1ccc(/C=N/NC(=O)CNC(=O)c2ccccn2)cc1,-3,0,95*,9
CC(C)c1ccc(NC2CCCN(C(=O)C3=NN(C)C(=O)CC3)C2)cc1 (stereo unspecified),-8,0,98*,24
CCC/C(=N/NC(=O)c1cccc(Cl)c1)c1ccccc1,-7,10*,5,20
CCCN1CCCc2cc(CN(CCCN3CCOCC3)C(=O)Nc3ccc(OCC)cc3)ccc21,-23,0,99*,21
